TWEAK-Fn14 inh: TWEAK-Fn14 signaling inhibition. inhibition, % at 10 µM. actives 2% (n = 360,000). TWEAK-stimulated Fn14 reporter cells, luciferase luminescence, 8 h. AID 1159606; in the data active = inhibition above about 50%
HIF-2a block: HIF-2a inhibition | 786-0 RCC cells HIF-2a reporter, luciferase luminescence, overnight | inhibition, % at 18.8 µM | actives 0.72% (n = 360,000) | AID 624352;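 active = inhibition of the luminescence signal of 40% or more relative to plate controls, in a single-dose primary screen at 18.75 µM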
KKLEB tox: counter-screen for CF NF-kB inhibitors: cytotoxicity | KKLEB CF airway cells viability, ATPlite luminescence, overnight; stronger effect = lower value; cells stimulated with P. aeruginosa culture filtrate | activity change (cytotoxicity), % at 5 µM | actives 0.36% (n = 360,000);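 active = corrected activity change at or below -50% at 5 µM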
CF NFkB inh: inhibitors of cystic fibrosis induced NF-kB; KKLEB NF-kB-GFP reporter, PAF-induced, GFP fluorescence overnight; inhibition, % at 5 µM; actives 0.86% (n = 360,000); AID 588850;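 active = at least 50% inhibition at 5 µM, scaled per plate between neutral and stimulator controls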;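 note: PAF is a Pseudomonas aeruginosa culture filtrate used as stimulus; plate controls were PAF-stimulated DMSO wells for no effect and unstimulated DMSO wells for full effect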
Peg3 promoter: Peg3 promoter activity inhibition | HeLa PEG-Prom luciferase reporter, luminescence, overnight | inhibition, % at 20 µM | actives 1.7% (n = 360,000) | AID 588405;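 active = inhibition of at least 50% at 20 µM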
TROY signal inh: TROY signaling inhibition; inhibition, % at 10 µM; Q293 LMP1-TROYcd NF-kB luciferase reporter, 4 h; actives 0.98% (n = 360,000); AID 1347056;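 active = compounds whose plate-normalised and pattern-corrected inhibition of the luciferase reporter signal at the single screening dose is 50% or more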
* = called active by the depositor. Hits are enriched below; roughly 4% of the tested compounds scored in any of these assays.

For Cc1ccc(NC(=O)c2ccc(C)cc2)cc1 the results were TWEAK-Fn14 inh 59.0*, HIF-2a block -122.3, KKLEB tox -9.1, CF NFkB inh -14.7, Peg3 promoter -175.4 and TROY signal inh 3.7.
Screening C=CCn1c(C)cc(C(=O)COC(=O)/C=C/c2ccc(OC)cc2)c1C returned TWEAK-Fn14 inh 12.3, HIF-2a block -19.4, KKLEB tox 3.1, CF NFkB inh 3.0, Peg3 promoter 10.2 and TROY signal inh 19.4.
`c1ccc(OCCNc2nc(NCC3CC3)nc3cc(-c4ccccc4)sc23)cc1` gave TWEAK-Fn14 inh 31.4, HIF-2a block -218.3, KKLEB tox -29.2, CF NFkB inh 14.9, Peg3 promoter 47.1 and TROY signal inh -34.9.
For O=C1CC(N2CCCCCC2)C(=O)N1c1ccc2c(c1)OCO2 (stereo not drawn) the results were TWEAK-Fn14 inh -11.8, HIF-2a block -15.4, KKLEB tox -1.6, CF NFkB inh 5.2, Peg3 promoter -4.5 and TROY signal inh -6.9.
For COc1ccc(Br)cc1/C(C)=N/NC1=NCCN1 the results were TWEAK-Fn14 inh 22.3, HIF-2a block 22.2, KKLEB tox -2.8, CF NFkB inh 0.9, Peg3 promoter 16.6 and TROY signal inh 18.0.
For Cc1cc(O)cc(O)c1-c1onc(C(F)(F)F)c1-c1cscn1 the results were TWEAK-Fn14 inh 52.1*, HIF-2a block 9.5, KKLEB tox 11.5, CF NFkB inh 4.8 and Peg3 promoter 16.4.
For COc1cccc(C(=O)Nc2ccc3c(c2)C(=O)N(CCC(=O)O)C3=O)c1 the results were TWEAK-Fn14 inh 18.1, HIF-2a block -8.7, KKLEB tox 2.4, CF NFkB inh -9.2, Peg3 promoter 5.3 and TROY signal inh 11.6.
Screening CN(c1ccccc1)S(=O)(=O)c1cccc(NC(=O)c2ccc(Cl)c([N+](=O)[O-])c2)c1 returned TWEAK-Fn14 inh 19.7, HIF-2a block 0.3, KKLEB tox 7.3, CF NFkB inh 1.9, Peg3 promoter 93.3* and TROY signal inh 44.4.
COc1cc(/C=C2/CC/C(=C/c3ccc(O)c(OC)c3)C2=O)ccc1O was read as TWEAK-Fn14 inh 28.7, HIF-2a block -19.0, KKLEB tox -23.2, CF NFkB inh 44.3, Peg3 promoter -33.7 and TROY signal inh 15.4.
`COCCN(C(=O)C1CCCC1)c1c(N)n(Cc2ccccc2)c(=O)[nH]c1=O` gave TWEAK-Fn14 inh 17.5, HIF-2a block 15.4, KKLEB tox 5.4, CF NFkB inh 7.7, Peg3 promoter -0.8 and TROY signal inh -0.4.
For CC1CCCN(C(=O)Cn2nnc(-c3ccc([N+](=O)[O-])cc3)n2)C1 (stereo not drawn) the results were TWEAK-Fn14 inh -9.5, HIF-2a block 19.1, KKLEB tox 10.9, CF NFkB inh -9.8, Peg3 promoter 18.4 and TROY signal inh -4.1.
For Nc1c(C(=O)O)cnc2c(-c3ccc(Cl)cc3)cnn12 the results were TWEAK-Fn14 inh 67.4*, HIF-2a block -118.6, KKLEB tox -6.0, CF NFkB inh 26.5, Peg3 promoter -137.7 and TROY signal inh 14.9.
N#Cc1ccc(/C=C/C(=O)c2cccnc2)cc1 was read as TWEAK-Fn14 inh -0.6, HIF-2a block 14.2, KKLEB tox 1.0, CF NFkB inh -2.0, Peg3 promoter 70.3* and TROY signal inh 40.0.
For Cc1cc(C(=O)CN2C(=O)NC(C)(c3ccccc3)C2=O)c(C)n1CC1CCCO1 (stereo not drawn) the results were TWEAK-Fn14 inh 2.1, HIF-2a block -3.3, KKLEB tox 6.5, CF NFkB inh 15.5, Peg3 promoter -8.2 and TROY signal inh 0.1.
O=C(CC1C[C@H](C(=O)N2CCCCC2)[C@@]2(CCc3ccccc3)c3[nH]c4ccccc4c3CCN2C1=O)NCc1cccc(C(F)(F)F)c1 (stereo partly drawn) was read as TWEAK-Fn14 inh 48.6, HIF-2a block -3.2, KKLEB tox -4.8, CF NFkB inh 17.0, Peg3 promoter -1.0 and TROY signal inh 18.1.
`CC1CC2C3CCC4=CC(=O)C=CC4(C)C3(F)C(O)CC2(C)C1(O)C(=O)CO` (stereo not drawn) gave TWEAK-Fn14 inh 1.6, HIF-2a block 25.2, KKLEB tox 49.2, CF NFkB inh 77.4*, Peg3 promoter 5.2 and TROY signal inh 28.4.
Screening CCOC(=O)c1c(-c2ccc(F)cc2)csc1NC(=O)CN1C(=O)NC2(CCCCC2C)C1=O (stereo not drawn) returned TWEAK-Fn14 inh 48.7, HIF-2a block 15.5, KKLEB tox -14.1, CF NFkB inh -1.4, Peg3 promoter 11.9 and TROY signal inh 25.5.
For Cc1sc(NC(=O)c2ccccc2)c(C(c2ccccn2)N2CCN(CCO)CC2)c1C (stereo not drawn) the results were TWEAK-Fn14 inh 65.4*, HIF-2a block -21.3, KKLEB tox -12.8, CF NFkB inh 10.6, Peg3 promoter -4.3 and TROY signal inh 77.7*.
For O=C(c1cccc(C(F)(F)F)c1)C1CCCN(C(=O)Cn2cncn2)C1 (stereo not drawn) the results were TWEAK-Fn14 inh -8.8, HIF-2a block -28.8, KKLEB tox 4.7, CF NFkB inh 0.9, Peg3 promoter -32.8 and TROY signal inh 11.1.
CCC(C)Sc1ccc(-c2nc3ccc(C)cn3c2NCc2ccccc2)cc1OC (stereo not drawn) was read as TWEAK-Fn14 inh -5.5, HIF-2a block -199.6, KKLEB tox -25.6, CF NFkB inh 30.2, Peg3 promoter 87.8* and TROY signal inh -40.2.
CCOC(=O)c1ccc(-n2c(CN3CCC(O)CC3)nc3ccc([N+](=O)[O-])cc3c2=O)cc1 was read as TWEAK-Fn14 inh 28.6, HIF-2a block -49.4, KKLEB tox -7.6, CF NFkB inh 6.6, Peg3 promoter -24.1 and TROY signal inh 53.1*.
For CC(C)(C)NC(=O)c1ccc2c(c1)N(CC(=O)NC1CCCC1)C(=O)C(C)(C)O2 the results were TWEAK-Fn14 inh -4.5, HIF-2a block 21.7, KKLEB tox -2.2, CF NFkB inh -5.8, Peg3 promoter 10.2 and TROY signal inh -6.3.
For Cc1ccc(C(=O)Nc2ccc(N3CCN(C)CC3)cc2)cc1 the results were TWEAK-Fn14 inh -3.9, HIF-2a block -194.7, KKLEB tox 6.4, CF NFkB inh -12.9, Peg3 promoter -230.6 and TROY signal inh -19.9.
`Cc1nnc(SCc2cc(=O)oc3cc(O)ccc23)n1Cc1ccccc1` gave TWEAK-Fn14 inh 7.4, HIF-2a block 21.8, KKLEB tox 1.2, CF NFkB inh 4.4, Peg3 promoter 18.3 and TROY signal inh 12.7.
Screening O=C(OCCC12CC3CC(CC(C3)C1)C2)c1ccc(NCc2cc(O)ccc2O)cc1 returned TWEAK-Fn14 inh 97.8*, HIF-2a block 77.1*, KKLEB tox -11.8, CF NFkB inh 20.9, Peg3 promoter -33.9 and TROY signal inh -3.3.
COC(=O)c1ccc(C(=O)OC)c(NC(=O)CN(c2ccc3c(c2)OCO3)S(C)(=O)=O)c1 was read as TWEAK-Fn14 inh 22.6, HIF-2a block -0.9, KKLEB tox 0.0, CF NFkB inh -18.2, Peg3 promoter 7.2 and TROY signal inh 56.8*.
O=C(N/N=C/c1ccc(O)cc1)Nc1cccc2nsnc12 was read as TWEAK-Fn14 inh 62.8*, HIF-2a block -71.6, KKLEB tox -37.8, CF NFkB inh 69.3*, Peg3 promoter 31.9 and TROY signal inh 37.0.
`Clc1ccc(-n2nnnc2Sc2ncnc3sccc23)cc1` gave TWEAK-Fn14 inh 74.7*, HIF-2a block 93.3*, KKLEB tox -10.4, CF NFkB inh 82.8*, Peg3 promoter 108.0* and TROY signal inh 69.7*.

Screening results from PubChem.
